Reference: the supplement of paper PMC6089552
Hit rate of the full screen: of about 3,200 compounds, about 300 (9.4%) showed activity. What follows is part of a selection rich in actives, with near analogues and random picks from the rest.

Tested on: A673/TR/shEF
Assay: cell viability (LOESS-normalised, relative to median of negative controls) (log2 ratio); higher = more viable cells (less compound effect), active = hit call of the paper (over 3 MAD below the median)
Conditions: treatment time: 72 h
In short: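 Doxycycline, present or absent from 24 h before compounds, was used to induce EWS-FLI1 shRNA knockdown in A673/TR/shEF Ewing sarcoma cells at 1,500 per well in 384-well plates. Cells then received library compounds at two or more concentrations, or DMSO controls, for three days. Viability was measured by CellTiter-Glo luminescence on an Envision reader, and per-plate LOESS correction, division by the negative-control median and log2 transformation followed.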

[1] = 0.25 µM, library screen: screen1, EWS-FLI1 expression: high (no doxycycline)
[2] = 0.25 µM, library screen: screen1, EWS-FLI1 expression: low (doxycycline-induced shRNA knockdown)
[3] = 2.5 µM, library screen: screen1, EWS-FLI1 expression: high (no doxycycline)
[4] = 2.5 µM, library screen: screen1, EWS-FLI1 expression: low (doxycycline-induced shRNA knockdown)
[5] = 0.103 µM, library screen: screen3, EWS-FLI1 expression: high (no doxycycline)
[6] = 0.103 µM, library screen: screen3, EWS-FLI1 expression: low (doxycycline-induced shRNA knockdown)
[7] = 0.308 µM, library screen: screen3, EWS-FLI1 expression: high (no doxycycline)
[8] = 0.308 µM, library screen: screen3, EWS-FLI1 expression: low (doxycycline-induced shRNA knockdown)
[9] = 0.926 µM, library screen: screen3, EWS-FLI1 expression: high (no doxycycline)
[10] = 0.926 µM, library screen: screen3, EWS-FLI1 expression: low (doxycycline-induced shRNA knockdown)
[11] = 2.8 µM, library screen: screen3, EWS-FLI1 expression: high (no doxycycline)
[12] = 2.8 µM, library screen: screen3, EWS-FLI1 expression: low (doxycycline-induced shRNA knockdown)
[13] = 8.3 µM, library screen: screen3, EWS-FLI1 expression: high (no doxycycline)
[14] = 8.3 µM, library screen: screen3, EWS-FLI1 expression: low (doxycycline-induced shRNA knockdown)
[15] = 25 µM, library screen: screen3, EWS-FLI1 expression: high (no doxycycline)
[16] = 25 µM, library screen: screen3, EWS-FLI1 expression: low (doxycycline-induced shRNA knockdown)
[17] = 0.25 µM, library screen: screen2, EWS-FLI1 expression: high (no doxycycline)
[18] = 0.25 µM, library screen: screen2, EWS-FLI1 expression: low (doxycycline-induced shRNA knockdown)
[19] = 2.5 µM, library screen: screen2, EWS-FLI1 expression: high (no doxycycline)
[20] = 2.5 µM, library screen: screen2, EWS-FLI1 expression: low (doxycycline-induced shRNA knockdown)

Measured: cell viability (log2)

CNc1ccccc1C(=O)N1CCc2c([nH]c3ccccc23)C1=O
inactive: [1] 0.0191 | [2] -0.0744 | [3] 0.0945 | [4] 0.0188

COC1[C@H](O)[C@@H](O)C(O)[C@H](O)[C@H]1O (stereo partly drawn)
inactive: [1] 0.0827 | [2] 0.0562 | [3] 0.177 | [4] 0.115

CC(=O)O[C@H]1CC[C@]2(C)[C@H]3C(=O)C=C4[C@@H]5C[C@@](C)(C(=O)O)CC[C@]5(C)CC[C@@]4(C)[C@]3(C)CC[C@H]2C1(C)C
inactive: [1] 0.0602 | [2] 0.011 | [3] 0.129 | [4] 0.0507

CO[C@@H](C(=O)N1Cc2[nH]nc(NC(=O)c3ccc(N4CCN(C)CC4)cc3)c2C1)c1ccccc1
inactive: [6] 0.0472 | [8] -0.0579
active: [5] -0.25 | [7] -0.418 | [9] -0.596 | [10] -0.134 | [11] -0.679 | [12] -0.355 | [13] -0.794 | [14] -0.46 | [15] -1.13 | [16] -1.21

O=C(Nc1cccc(C(=O)Nc2ccc(S(=O)(=O)O)c3cc(S(=O)(=O)O)cc(S(=O)(=O)O)c23)c1)Nc1cccc(C(=O)Nc2ccc(S(=O)(=O)O)c3cc(S(=O)(=O)O)cc(S(=O)(=O)O)c23)c1
inactive: [17] 0.11 | [18] 0.117 | [19] 0.167 | [20] 0.0855

O=C(Nc1cc(C(=O)Nc2ccc(S(=O)(=O)O)c(S(=O)(=O)O)c2)cc(C(=O)Nc2ccc(S(=O)(=O)O)c(S(=O)(=O)O)c2)c1)Nc1cc(C(=O)Nc2ccc(S(=O)(=O)O)c(S(=O)(=O)O)c2)cc(C(=O)Nc2ccc(S(=O)(=O)O)c(S(=O)(=O)O)c2)c1
inactive: [17] 0.215 | [18] 0.101 | [19] 0.0469 | [20] 0.125

Cc1ccc(C(=O)Nc2ccc(S(=O)(=O)O)c3cc(S(=O)(=O)O)cc(S(=O)(=O)O)c23)cc1NC(=O)c1cccc(NC(=O)Nc2cccc(C(=O)Nc3cc(C(=O)Nc4ccc(S(=O)(=O)O)c5cc(S(=O)(=O)O)cc(S(=O)(=O)O)c45)ccc3C)c2)c1
active: [17] -2.98 | [18] -2.91 | [19] -3.46 | [20] -3.2
inactive: [1] 0.152 | [2] 0.0138 | [3] 0.0749 | [4] 0.0704

OCCN(C(=S)Nc1ccc2nccnc2c1)c1ccccc1
inactive: [1] 0.0686 | [2] 0.0667 | [3] 0.0818 | [4] 0.102

CC12CCC3c4ccc(OC(=O)c5ccccc5)cc4CCC3C1CCC2=O (stereo not drawn)
inactive: [1] -0.000312 | [2] 0.0356 | [3] 0.0819 | [4] 0.000425

Cc1cc(OC(=O)c2c(C)cc(O)cc2O)cc(O)c1C(=O)O
inactive: [1] 0.0848 | [2] -0.00358 | [3] 0.0665 | [4] 0.0394

CCCCC1C(=O)N(c2ccccc2)N(c2ccccc2)C1=O
inactive: [5] 0.0537 | [6] 0.0214 | [1] 0.128 | [2] 0.109 | [17] 0.0899 | [18] 0.0435 | [7] 0.172 | [8] 0.159 | [9] 0.0763 | [10] 0.0956 | [3] 0.118 | [4] 0.1 | [19] 0.084 | [20] 0.0326 | [11] 0.137 | [12] 0.112 | [13] 0.169 | [14] 0.123 | [15] 0.117 | [16] 0.141

CCCCC1C(=O)N(c2ccccc2)N(c2ccc(O)cc2)C1=O (stereo not drawn)
active: [3] -0.129
inactive: [1] 0.139 | [2] 0.0945 | [4] 0.2

O=C1C(CC[S+]([O-])c2ccccc2)C(=O)N(c2ccccc2)N1c1ccccc1 (stereo not drawn)
inactive: [1] 0.123 | [2] 0.158 | [3] 0.184 | [4] 0.139

COc1cccc(CN2CCN(Cc3c[nH]c4ccccc34)CC2)c1
inactive: [1] 0.11 | [2] 0.105 | [3] 0.138 | [4] 0.0572

CNC[C@H](O)c1ccc(O)c(O)c1
inactive: [5] 0.00528 | [6] 0.0495 | [1] 0.106 | [2] 0.0509 | [17] 0.169 | [18] 0.0474 | [7] 0.079 | [8] 0.091 | [9] 0.0631 | [10] 0.0893 | [3] 0.183 | [4] 0.209 | [19] 0.122 | [20] 0.099 | [11] 0.0488 | [12] 0.0524 | [13] -0.00361 | [14] 0.0638 | [15] 0.098 | [16] 0.00995

NCC(O)c1ccc(O)c(O)c1 (stereo not drawn)
active: [17] -0.177
inactive: [18] 0.0558 | [19] 0.0351 | [20] -0.00208
